PubChem BioAssay (Tox21)
Results filed as inconclusive are left out. A number with no mark means an inactive call. Calls follow the shape of the full dose curve. Peptide text beside a SMILES is read from it.

Assay: cAMP Responsive Elements (CRE) small molecule agonists, cell-based qHTS assay (AID 1963590)
Conditions: CRE-bla HEK293T, beta-lactamase FRET ratio, 3 h; series mostly up to 92.4 µM; activation: at the top concentration
From the text: U.S. Tox21 Program National Center for Advancing Translational Sciences [NCATS] Division of Preclinical Innovation [DPI] U.S. Environmental Protection Agency [EPA] National Institutes of Environmental Health Sciences [NIEHS] National Toxicology Program [NTP] U.S. Food and Drug Administration [FDA] Tox21 Assay Overview: CREB (cyclic-AMP Responsive Element Binding Protein) is a cellular transcription factor. It binds to certain DNA sequences called cAMP Responsive Elements (CRE) and regulates the transcription of the genes. […] This cell line can be used to find agonists/antagonists of the cyclic AMP signaling pathway. The activation of the report gene under culture conditions can be detected by fluorescence intensity. This cell line has been used to screen the Tox21 10K compound library to identify agonists that induce oxidative stress.
Tox21 Assay Protocol Summary: CRE-bla Hek 293T cells were suspended in assay medium (DMEM containing 10% dialyzed FBS, 0.1 mM NEAA, 1 mM sodium pyruvate and 25 mM HEPES) and dispensed at 2,000 cells/5 uL /well into 1536-well black wall/clear bottom plates using a Multidrop Combi (ThermoFisher Scientific, Waltham, MA) dispenser. After the assay plates were incubated at 37 C/5% CO2 for 18 hrs, 23 nL of compounds dissolved in DMSO, positive controls or DMSO only was transferred to the assay plate by a pintool workstation (Kalypsys, San Diego, CA). After the plates were incubated at 37 C/5% CO2 for 3 hrs, 1 uL of LiveBLAzer B/G FRET substrate (Invitrogen, Carlsbad, CA) was added to each well using Bioraptr Flying Reagent Dispenser (FRD, Aurora Discovery, San Diego, CA). The plates were incubated at room temperature for 2 h.
% is scaled to controls: 0 for no effect and ±100 for the full control effect.

Going from `CC1(C)CC(OC(=O)CCCCCCCCC(=O)OC2CC(C)(C)NC(C)(C)C2)CC(C)(C)N1` to `CCn1cc(C(=O)O)c(=O)c2cc(F)c(N3CCN(C)CC3)cc21`, the activation falls from 1.42% [at 19 µM] to -2.07% [at 19 µM].

Molecule `C/C=C/C(=O)CC` has an activation of -0.284% [at 19 µM].

First: O=C(CCCN1CCC(O)(c2ccc(Br)cc2)CC1)c1ccc(F)cc1
Second: CCc1ccc(C(=O)C(C)CN2CCCCC2)cc1 (stereo not given)
The “activation” value of the first is higher: -1.04% [at 42.5 µM] for the first, -3.06% [at 42.5 µM] for the second.

Compared with `CN(C)CCC=C1c2ccccc2C=Cc2ccccc21`, `CN(C)CCCOc1nn(Cc2ccccc2)c2ccccc12` is lower in “activation” value: 3.61% [at 42.5 µM] for the first, 1.27% [at 42.5 µM] for the second.

First: CCN(CC)CCOCCOC(=O)C1(c2ccccc2)CCCC1
Second: CN(C)C/C=C(/c1ccc(Br)cc1)c1cccnc1
The “activation” value of the first is lower: -0.789% [at 42.5 µM] for the first, 0.196% [at 42.5 µM] for the second.

Compared with `CN1C(C)(C)CCCC1(C)C`, `COc1cc2c3cc1Oc1cc(ccc1O)C[C@@H]1c4c(cc(OC)c(O)c4Oc4ccc(cc4)C[C@@H]3N(C)CC2)CC[N+]1(C)C` is lower in “activation” value: 0.276% [at 42.5 µM] for the first, -1.16% [at 42.5 µM] for the second.

First: Fc1ccc([C@@H]2CCNC[C@H]2COc2ccc3c(c2)OCO3)cc1
Second: Nc1nnc(-c2cccc(Cl)c2Cl)c(N)n1
The “activation” value of the first is higher: 2.49% [at 42.5 µM] for the first, 0.515% [at 42.5 µM] for the second.

Compared with `CCCCCCCCCCCCCCCCCCN(C)C`, `CCCCCC(C)N` (stereo not given) is higher in “activation” value: -0.499% [at 42.5 µM] for the first, 0.486% [at 42.5 µM] for the second.

Compared with `CC(=O)N[C@@H](CO)C(=O)N[C@@H](CC(=O)O)C(=O)N[C@@H](CCCCN)C(=O)N1CCC[C@H]1C(=O)O` (Ac-SDKP-OH), `O=P(O)(O)C(O)(Cc1cccnc1)P(=O)(O)O` is higher in “activation” value: 0.28% [at 42.5 µM] for the first, 0.561% [at 42.5 µM] for the second.

In the case of `FC(F)(F)C(F)(F)C(F)(F)C(F)(F)C(F)(F)C(F)(F)C(F)(F)C(F)(F)Br`, the “activation” value is reported as 0.707% [at 42.5 µM].

Going from `CCN(CC)c1ccc(C(=C2C=CC(=[N+](CC)CC)C=C2)c2ccc(S(=O)(=O)O)cc2S(=O)(=O)[O-])cc1` to `Nc1cc(S(=O)(=O)O)ccc1O`, the “activation” value falls from -0.0817% to -0.831%.

Going from `CC(C)=CCOC(=O)c1ccccc1` to `Cc1ccccc1C#N`, the “activation” value rises from -1.21% to -0.867%.

Going from `CCCCN(C)C` to `CN(C)CCCCl`, the “activation” value falls from -0.128% to -1.28%.

Going from `CC(C)=CCC/C(C)=C/COC=O` to `CC(C)=CC(=O)C=C(C)C`, the “activation” value rises from -0.142% to 0.313%.

Compared with `C=CC(C)C#N` (stereo not given), `Cc1ccc(C=O)s1` is lower in “activation” value: 0.475% for the first, -0.104% for the second.

Compared with `CCCCOC(=O)/C=C\C(=O)OCCCC`, `CCCCCCCC(=O)OCC` is higher in “activation” value: -2.75% for the first, 0.704% for the second.

First: Cc1nc2ccc(Cl)cc2[nH]1
Second: CSSc1ccoc1C
The “activation” value of the first is lower: -0.642% for the first, 0.0208% for the second.

Going from `N#C[C@@H]1CC(F)(F)CN1C(=O)CNC1CC2CCC(C1)N2c1ncccn1` (stereo not given in full) to `C[C@@H]1C[C@H]2[C@@H]3CCC4=CC(=O)C=C[C@]4(C)[C@@]3(F)[C@@H](O)C[C@]2(C)[C@@]1(O)C(=O)CO`, the “activation” value rises from -3.18% to 0.48%.

Compared with `CCCCCCCCCCCCCCC1CO1` (stereo not given), `CCNC(=O)C1CC(C)CCC1C(C)C` (stereo not given) is lower in “activation” value: -0.144% for the first, -1.05% for the second.

Compared with `CCC(=O)OC(=O)CC`, `CCC(O)C(C)(C)C` (stereo not given) is higher in “activation” value: -1.1% for the first, -0.12% for the second.

With `C[Si]1(C)N[Si](C)(C)N[Si](C)(C)N1` the “activation” value was -1.81%.

With `NC[C@H]1O[C@H](O[C@H]2[C@H](O[C@@H]3O[C@H](CO)[C@@H](O)[C@H]3O)C(O)[C@H](N)C[C@@H]2N)[C@H](N)[C@@H](O)[C@@H]1O` (stereo not given in full) the activation was 4.47% [at 8.39 µM].
